# Biological target: LYPD3
# Assay: pooled miR-30 sensor sort-seq; sequence = guide strand
# Conditions: shRNA
row,Sequence,sensor-assay potency score (higher = more potent)
1,TTGCCGTCGAAGCAGCCCTTGT,-1.63
2,TCTTGTTCGGGGAGCATCCGTC,-0.769
3,TCATCTGCTTTCTGCACGCAGC,-1.43
4,TTGAGCTTGGCGTTGCAGCGAT,-0.598
5,TTCATCCTGGACACAGCCCCGG,-0.847
6,TTCACTGTCTTCATCTTGTTCG,0.494
7,TCATCCTGGACACAGCCCCGGA,-1.53
8,TGCACTCTCATTACCTGCCGGG,-0.389
9,TTGTAGACATGATCGCTGGCGT,-0.346

# Biological target: LYZL6
# Assay: as above
# Conditions: shRNA
row,Sequence,sensor-assay potency score (higher = more potent)
1,ATAATCGTTGCACCAGTAGTGG,-0.825
2,TCAGCAGATCTTGACAGTCTAC,-0.859
3,TTTAGGGCAAGAAAGCTGCTGA,-0.16
4,CAGATCTTGACAGTCTACGTGG,-1.04
5,TATGTTGAACTTGCTTTCCACA,-1.04
6,TTTGATATGTTGAACTTGCTTT,0.0932
7,TTGCTTTCCACAAAAGCCAGGC,-0.197
8,TAATCGTTGCACCAGTAGTGGC,-1.43
9,TTGATATGTTGAACTTGCTTTC,-0.485
10,TATCTTTGATATGTTGAACTTG,-0.231
11,AACAGTGCAACCTCCATTCTAC,-0.122
12,ATCTTTGATATGTTGAACTTGC,-0.0692

# Biological target: LZTR1
# Assay: as above
# Conditions: shRNA
row,Sequence,sensor-assay potency score (higher = more potent)
1,TACTCGACACTGTCCGAGCAGC,-1.08
2,TAGGGTAACAGGAGAACTGGAA,0.345
3,TATTTGATCTTGTCGGTGTAGA,0.13
4,TCATTGAGCATGGTCTTCCCAT,-0.632
5,TAACAGGAGAACTGGAACCTGT,-1.05
6,TTAGGGTAACAGGAGAACTGGA,-0.956
7,AATACAAACATCTTGTCCCGGC,-0.355
8,TTGGAGACCTTGGTGAACTGGT,0.248
9,TTTCACATCGAACCGCAGGAGG,-1.16
10,TATGATGTCCAGCAGCAGCTGC,-0.965
11,TTCATCTCCAGGTTCTGCTTGC,0.0647

# Biological target: MACROD1
# Assay: as above
# Conditions: shRNA
row,Sequence,sensor-assay potency score (higher = more potent)
1,TTGAGCTGCTTGTCCTTTTTAT,-0.992
2,TTACAGCTCTGCAGGGTCCGGC,-1.02
3,TTCGCCTCCTTCCAGTCGGTGG,-1.48
4,TTTCTCATTGAGCTGCTTGTCC,-0.192
5,AAGGATTTCGCCTCCTTCCAGT,-0.552
6,AACACGCAGATGATCAGCCGGT,-0.183
7,TTTCGCCTCCTTCCAGTCGGTG,-1.53
8,TCCAGCTTGGTGATGTCGCTGC,-0.0855

# Reference: the OligoGym collection
